Active and inactive are the calls of the source.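 Rule for the calls: active = compounds whose GFP signal falls below 65% of the DMSO control level; inconclusive = fewer than 70 yeast cells counted in the well; inactive = the rest.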

The assay in a line: TOR branch reporter RPL19A-GFP response – cell-based, S. cerevisiae, third cherry pick, flow cytometry, confirmation (AID 504336).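 Note: median GFP fluorescence of all gated yeast cells by flow cytometry; ratio of well median fluorescence to plate mean of DMSO wells with DMSO = 100%.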 The note with it: S. cerevisiae RPL19A-GFP strain, 3 h, at 10 µM, hits give low values.
As for `Cc1ccc2c(c1N)C(=O)c1ccccc1C2=O`, the GFP response relative to DMSO was 101% (inactive).

`C/C(O)=C(\C#N)C(=O)Nc1cc(Br)ccc1Br`: the GFP response relative to DMSO is 97.5% (inactive). Take `CN(C)C(=O)Oc1ccnc2cc(Cl)ccc12`: the GFP response relative to DMSO was 102% (inactive).

With `CCN1CCN(c2ncnc3ccc(Br)cc23)CC1`, the GFP response relative to DMSO is 100% (inactive). Consider `CN(C)C(=O)Oc1ccc(Cl)c2cccnc12`, for which the GFP response relative to DMSO was 101% (inactive). Then `CN1CCN(c2ncnc3ccc(Br)cc23)CC1`, with 99.3% (inactive).
